From PubChem BioAssay
RORgamma inh: qHTS for inhibitors of ROR gamma transcriptional activity; Nuclear receptor ROR-gamma (Mus musculus), P51450; Drosophila S2 Gal4-RORgamma UAS-luciferase reporter, 20 h; Potency, µM (top dose mostly 53.6 µM), for inactives: at the highest dose activity change, negative = inhibition, hits mostly inhibitors; 5.4% of 310,000 active; AID 2551, 2010; also: nearly all actives have a fitted effect of over 60% in size
Target sequence (P51450 whole entry, looked up, the tested form may be a part): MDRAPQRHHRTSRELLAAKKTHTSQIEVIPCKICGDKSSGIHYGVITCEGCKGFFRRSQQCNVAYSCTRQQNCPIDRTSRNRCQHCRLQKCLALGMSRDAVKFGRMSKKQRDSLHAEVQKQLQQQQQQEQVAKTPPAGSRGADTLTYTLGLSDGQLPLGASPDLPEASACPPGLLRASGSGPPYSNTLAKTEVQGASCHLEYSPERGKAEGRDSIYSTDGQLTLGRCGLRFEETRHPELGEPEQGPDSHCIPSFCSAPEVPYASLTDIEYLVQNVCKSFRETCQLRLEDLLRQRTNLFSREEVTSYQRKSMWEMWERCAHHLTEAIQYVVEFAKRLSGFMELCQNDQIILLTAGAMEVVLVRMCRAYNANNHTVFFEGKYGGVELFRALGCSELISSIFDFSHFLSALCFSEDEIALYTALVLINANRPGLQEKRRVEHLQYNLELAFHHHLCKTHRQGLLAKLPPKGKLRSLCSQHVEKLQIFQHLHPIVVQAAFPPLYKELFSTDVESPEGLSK
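In this cell-based reporter format, copper sulfate (700 uM final) drives Gal4–ROR gamma fusion expression from a metallothionein promoter in Drosophila Schneider cells; compounds preincubated 1 hr, reporter read after 20 hr at ambient temperature.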
Luc counter: Counterscreen for Luciferase (Kinase-Glo TM) Inhibition | AID 1379, 2008 | Kinase-Glo luciferase, ATP luminescence, 8 min | Potency, µM (top dose mostly 38.3 µM), for inactives: at the highest dose activity change, negative = inhibition, most hits filed as inhibitors | 0.28% of 200,000 active | Luciferin 4-monooxygenase (Photuris pensylvanica), Q27757; also: nearly all actives have a fitted effect of over 60% in size
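Compounds were added to a substrate mix at pH 7.2 (50 mM imidazole, 10 uM ATP, within the enzyme's linear range), followed by Kinase-Glo detection reagent; luminescence was measured after 8 minutes at ambient temperature.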
Gal4-VP16 FLuc: VP16 counterscreen qHTS for inhibitors of ROR gamma transcriptional activity | 3.5% of 310,000 active | Potency, µM (doses to about 53.6 µM), without a hit: at the highest dose activity, negative = inhibition, hits mostly inhibitors | Drosophila S2 Gal4-VP16 UAS-luciferase, luminescence, 20 h;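 also: Gal4-VP16 expression switched on by copper sulfate through the metallothionein promoter; nearly all actives have a fitted effect of over 50% in size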
Numbers without * were called inactive; ? = inconclusive; nt = no result shown; [ ] = remark or other dose. Sampled rows, rich in hits. Any-hit rate of the full collection: about 6.2%. Calls follow the shape of the dose curve; as a rule, active = well fitted curve in the direction sought with a large enough effect; inconclusive = small, poorly fitted or top-dose-only effect, or another doubt; inactive = no such curve, though single readings can be large; an effect the other way counts as inactive or inconclusive. % is scaled to controls: 0 for no effect and ±100 for the full control effect; potency is read from the fitted curve at half-maximal effect.

SMILES	RORgamma inh	Luc counter	Gal4-VP16 FLuc
O=C(NCCc1cccc(Cl)c1)c1cc2ccccc2oc1=O	4%	nt	-6%
O=[N+]([O-])c1ccccc1SN(Cc1ccccc1)c1ccccn1	-20%	-1%	-7%
O=C(NC(=S)N1CCN(c2ccc(O)cc2)CC1)c1cccs1	3.5µM*	nt	2.8µM*
O=C(NCC(=O)N(c1ccc(F)cc1)C(C(=O)NCC1CCCO1)c1ccccc1)c1ccco1 (stereo not given)	9%	1%	-2%
Cc1ccc(/C=N/n2c(-c3ccncc3)n[nH]c2=S)cc1	8.9µM*	-1%	13µM*
C/C(CCN1CCCc2nc(C)c(C)cc21)=N\OC[C@@H](C)[C@H](OCc1ccccc1)C(C)C	8%[10 µM]	nt	6%[10 µM]
O=C(Nc1cccnc1)c1cc(-c2cccc(Br)c2)nc2ccccc12	34%	nt	-16%
O=C(CSc1nc2ccc([N+](=O)[O-])cc2s1)NCC1CCCO1 (stereo not given)	18%	nt	-7%
O=c1[nH]c2ccccc2nc1N1CCOCC1	15%	7%	-5%
CCc1cc2c(=O)n(Cc3ccco3)c(SCC(=O)N(C)C3CCS(=O)(=O)C3)nc2s1 (stereo not given)	10µM*	-1%	?
COc1ccccc1-c1ccc(C(=O)O)o1	-8%	-2%	4%
Cc1ccc(C(=O)ON=C2CCN(c3ccc([N+](=O)[O-])cc3)CC2)cc1	23%	-6%	-5%
CNC(=S)N/N=C(\C)c1ccc(-n2ccnc2)cc1	8.9µM*	-3%	?
Oc1ccc(/C=N/Nc2nc(N3CCCCCC3)nc(N3CCCCCC3)n2)c(O)c1	16µM*	-2%	?
O=S1(=O)C=C(Sc2nc3cc(Cl)ccc3o2)c2ccccc21	5.6µM*	nt	2.5µM*
Nc1ccc(Oc2ccc3nc(-c4ccccc4)c(-c4ccc([N+](=O)[O-])cc4)nc3c2)cc1	6%	-2%	-6%
O=C(O)c1cccc(NC2=C(n3nnc4ccccc43)C(=O)c3ccccc3C2=O)c1	-8%	nt	1%
COc1ccc(CNC(=O)c2coc(=O)c3ccccc23)cc1	5%	1%	6%
O=C(O)c1cc(C(=O)O)c(C(=O)N(Cc2cccc(Oc3ccccc3)c2)[C@H]2CCCc3ccccc32)cc1C(=O)O	2%	nt	3%
O=C(N/N=C/c1cccs1)c1cccc2cc[nH]c12	2.8µM*	0%	?
Cc1ccc(/C=N/NC(=O)C(=O)N/N=C/c2ccc(C)o2)o1	-2%	3%	-1%
O=C1N[C@@H]2[C@H](CCCCC(=O)Oc3ccc([N+](=O)[O-])cc3)SC[C@H]2N1	16%	nt	3%
Nc1nnc(COc2ccccc2)s1	15%	-2%	4%
Cc1cc(NC(=O)CSc2nnc(-c3ccccc3Cl)o2)no1	-25%	nt	-24%
Cc1ccc(C(=O)NNC(=O)CSc2nnc(-c3ccccc3)n2Cc2ccccc2)cc1	-35%	-4%	-8%
SMILES	RORgamma inh	Luc counter	Gal4-VP16 FLuc
O=C(O)c1ccc(N/N=C/c2c[nH]c3ccccc23)cc1	0.035µM*	nt	0.32µM*
CCOc1ccc(-c2c(C(=O)N/N=C/c3ccccc3)nnn2-c2nonc2N)cc1	-17%	nt	-8%
CCCC/C(O)=C1\C(=O)CCCC1=NCCc1c(C)[nH]c2ccc(OC)cc12	-4%	nt	-1%
Cc1cccc2sc(NNC(=O)c3cc(=O)c4ccccc4o3)nc12	4µM*	nt	?
COc1ccc2nc(NC(=O)C(NS(=O)(=O)c3cccc4nsnc34)C(C)C)sc2c1 (stereo not given)	?	-1%	11µM*
Nn1c(SCC(=O)Nc2ccc(S(N)(=O)=O)cc2)nnc1C(F)(F)F	33%	nt	-1%
CCN(CC)C(=O)NC1CC2CCCC(C1)N2Cc1ccccc1 (stereo not given)	10%	0%	3%
CC(=O)c1cccc(NC(=O)Cn2cnc(S(=O)(=O)N3CCOCC3)c2)c1	-12%	nt	-6%
Cn1c(=O)c(C(=O)NNC(=O)c2ccccc2Br)c(O)c2ccccc21	20µM*	nt	?
CCOC(=O)c1c(-c2ccc(C)o2)csc1NC(=O)CN(C)CC(=O)Nc1ccc(C)cc1	13µM*	3%	?
N#Cc1c(NC(=S)NC(=O)Cc2cccs2)sc2c1CCCCC2	5µM*	0%	16µM*
COc1ccc2c(CC(=O)Nc3nccs3)coc2c1	26%	-3%	-9%
CC(=O)Nc1ccc(C(=O)Nc2nc(-c3ccccn3)cs2)cc1	7.9µM*	0%	4%
COc1cc(-c2nc(CN(C)C(C)c3ccncn3)c(C)o2)ccc1F (stereo not given)	-39%	1%	22%
CCOC(=O)N1CCN(C(=O)Cc2cccc3ccccc23)CC1	21%	-4%	-11%
O=C1C=CC2=C3c4cc(O)c(O)cc4C[C@]3(O)COC2=C1	?	-2%	-11%
CC(C)C(=O)NC(=S)Nc1ccc(S(=O)(=O)N2CCCC2)cc1	?	-3%	?
COc1cccc(C(=O)Nc2ccccc2)c1	15%	-14%	4%
Cc1ccc(-c2n[nH]c(=S)n2C)cc1Cl	0.56µM*	0%	3.5µM*
CCOc1ccc(-n2c(-c3ccccc3)nnc2-c2ccccc2)cc1	-5%	4%	1%
COc1ccc(-c2nc3ncnn3cc2C)cc1F	3%	8%	0%
CC(NC(=O)C(=O)N1CCOCC1)C(c1cccs1)N1CCN(c2ccccc2)CC1 (stereo not given)	-32%	nt	2%
CCCCNC(=S)Nc1cc(S(=O)(=O)N2CCCCC2)ccc1C	5.6µM*	nt	10µM*
c1ccc(Cn2c(CNc3nc4ccccc4n3CCN3CCOCC3)nc3ccccc32)cc1	?	2%	-7%
COc1ccc(C(=O)NC2CCN(CC(=O)Nc3c(C)cccc3C)CC2)cc1OC	6%[1.91 µM]	nt	10%
SMILES	RORgamma inh	Luc counter	Gal4-VP16 FLuc
Cc1sc2ncnc(N3CCN(S(=O)(=O)c4ccc(F)cc4)CC3)c2c1C	-40%	nt	22µM*
Cc1nn(-c2ccccc2)c2nc(-c3ccncc3)cc(C(=O)NCc3ccco3)c12	8%	2%	-19%
CCCC1NC(=S)N(C2CCCCC2)C1=O (stereo not given)	-40%[10 µM]	-1%	?
O=C(O)c1cc(-c2ccc3c(c2)OCCO3)n[nH]1	-30%	1%	-26%
CC(=O)Oc1ccc(C(=O)NCCc2ccccc2)cc1	?	-16%	?
O=C(NCc1cccc(Cl)c1)C1CCC(=O)N(CCCN2CCCC2=O)C1 (stereo not given)	-29%	nt	-6%
O=C(CN(CCO)c1ccccc1)NC12CC3CC(CC(C3)C1)C2	?	-3%	1%
O=C(Nc1ccc(-c2nc3ccccc3[nH]2)cc1)C1CCCO1 (stereo not given)	1%	4µM*	7.1µM*
Cc1ccc(/C=N/n2c(COc3ccccc3)n[nH]c2=S)s1	-6%	5%	-2%
O=C/C(=C\Nc1ccc(Cl)cn1)c1nc2ccccc2o1	14µM*	3%	22µM*
S=c1[nH]nc(COc2ccccc2)n1/N=C/c1ccc(Br)s1	2.5µM*	-1%	?
CCC[C@@H]1NC(=O)[C@@H](NC(C)=O)CSSC[C@@H](C(N)=O)NC(=O)CNC(=O)[C@H](Cc2c[nH]c3ccccc23)NC(=O)[C@H](CCCN=C(N)N)NC(=O)[C@H](Cc2ccc3ccccc3c2)NC(=O)[C@H](Cc2cnc[nH]2)NC(=O)[C@H](CCCN=C(N)N)NC1=O	19%	nt	4%
Cc1cccc(C)c1Nc1oc(-c2ccccc2)nc1-c1cccc2ccccc12	11%	-2%	1%
COC(=O)C1=C(C(=O)OC)[C@@H]2N(Cc3ccccc3)c3ccccc3[C@@]23C[C@@H](C(=O)OC)N(C(=O)NCc2ccccc2)C3=C1	-8%	1%	-3%
Oc1ccc(/C=N/Nc2ccc(Cl)nn2)cc1O	-31%	nt	-6%
CCc1ccc(OCC(=O)Nc2ccncc2)c(Br)c1	44%	nt	?
